Reference: PubChem BioAssay
Numbered stars: 1 amine (or outer) side, 2 acyl side, 3 side chain; on linkers, the order of the positions; unused ones are H or OH. Bridge positions count the residues as written; N and C are the ends. Square brackets hold non-standard residues; d marks the D form. Peptide text beside a SMILES is read from it. * marks the point of attachment. X4 = NC1=N[C@@H]([C@H](N[*:1])C(=O)[*:2])C[C@H](O)N1; ΔAla(Z-3-ureido) = NC(=O)N/C=C(\N)C(=O)O; β3hOrn = NCCC[C@H](N)CC(=O)*; Dap = NC[C@H](N)C(=O)O

target: NAD(+) hydrolase SARM1 (Homo sapiens) (UniProt Q6SZW1); assay: SARM1 TIR NADase inhibitors, cell lysate, NAD-Glo luminescence (AID 1508614); conditions: SAM-TIR HEK293T lysate NADase, at 1 µM, stronger effect = higher value;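 further: higher remaining NAD means stronger inhibition of SARM1 NADase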
Sequence (Q6SZW1 whole entry, looked up): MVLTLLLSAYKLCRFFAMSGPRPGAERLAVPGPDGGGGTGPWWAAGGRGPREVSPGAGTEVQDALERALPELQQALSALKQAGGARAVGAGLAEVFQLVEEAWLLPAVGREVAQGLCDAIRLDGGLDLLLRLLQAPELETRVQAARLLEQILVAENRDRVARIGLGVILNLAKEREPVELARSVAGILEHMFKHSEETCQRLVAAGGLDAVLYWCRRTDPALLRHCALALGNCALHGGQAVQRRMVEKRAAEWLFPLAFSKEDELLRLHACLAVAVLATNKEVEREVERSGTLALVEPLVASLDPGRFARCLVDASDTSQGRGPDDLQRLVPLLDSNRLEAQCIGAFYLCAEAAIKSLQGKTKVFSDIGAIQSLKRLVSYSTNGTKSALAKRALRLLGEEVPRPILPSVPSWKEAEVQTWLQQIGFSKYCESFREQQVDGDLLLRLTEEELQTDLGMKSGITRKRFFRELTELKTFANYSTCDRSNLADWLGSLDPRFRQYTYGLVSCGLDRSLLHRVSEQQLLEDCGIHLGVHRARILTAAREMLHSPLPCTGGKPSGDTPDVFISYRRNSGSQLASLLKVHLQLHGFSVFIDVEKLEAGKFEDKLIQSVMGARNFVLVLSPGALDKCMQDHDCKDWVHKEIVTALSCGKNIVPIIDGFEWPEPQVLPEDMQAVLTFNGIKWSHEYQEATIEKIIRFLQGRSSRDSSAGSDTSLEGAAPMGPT

Remaining NAD, inactive:
CCOC(=O)O[C@]1(C(=O)COC(=O)CC)CC[C@H]2[C@@H]3CCC4=CC(=O)C=C[C@]4(C)[C@H]3[C@@H](O)C[C@@]21C 10 nM, NC[C@H]1O[C@H](O[C@H]2[C@H](O)[C@@H](O[C@H]3O[C@H](CO)[C@@H](O)[C@H](N)[C@H]3O)[C@H](N)C[C@@H]2N)[C@H](O)[C@@H](O)[C@@H]1O 10 nM, CCOc1nc2cccc(C(=O)OCc3oc(=O)oc3C)c2n1Cc1ccc(-c2ccccc2-c2noc(=O)[nH]2)cc1 10 nM, C[C@]12CC[C@@H]3c4ccc(OS(=O)(=O)O)cc4CC[C@H]3[C@@H]1CCC2=O 10 nM, CC(C)(O/N=C(\C(=O)N[C@@H]1C(=O)N2C(C(=O)[O-])=C(C[n+]3ccccc3)CS[C@H]12)c1csc(N)n1)C(=O)O 10 nM, CO/N=C(\C(=O)N[C@@H]1C(=O)N2C(C(=O)O)=C(C[N+]3(C)CCCC3)CS[C@H]12)c1csc(N)n1 10 nM, CC(C)[N+]1(C)[C@@H]2CC[C@H]1CC(OC(=O)C(CO)c1ccccc1)C2 (some centres undefined) 10 nM, NCCC[C@H](N)CC(=O)N[C@H]1CNC(=O)[C@H]([C@H]2C[C@H](O)NC(N)=N2)NC(=O)/C(=C/NC(N)=O)NC(=O)[C@H](CO)NC(=O)[C@H](CO)NC1=O (β3hOrn-[Dap]SS[ΔAla(Z-3-ureido)][X4]; lactam 1-C) 10 nM, NCc1ccccc1CC(=O)N[C@@H]1C(=O)N2C(C(=O)O)=C(CSc3nnnn3CC(=O)O)CS[C@H]12 10 nM
